Screens (PubChem)
TNAP act DEA: human TNAP enzyme activators, primary screen, biochemical, luminescent, intermediate phosphate acceptor level. Alkaline phosphatase, tissue-nonspecific isozyme (Homo sapiens), P05186. purified TNAP, CDP-star luminescence, 100 mM DEA, 30 min; hits give high values; scale: 0 levamisole-inhibited, 1 vehicle-only enzyme. activation factor at 20 µM. 64,000 tested, under 10 active. AID 813, 2007;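 active = activation factor of at least 2 at 20 µM, relative to controls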
PostGolgi ctrl: growth inhibition of yeast control strain, primary screen, counter-screen for post-Golgi transport modulator project | efflux-deficient yeast background strain, growth absorbance A615, 16 h | inhibition, % at 10 µM | 98,000 tested, 5% active | AID 738, 2007
PostGolgi yeast: phenotypic screen on post-Golgi transport, primary screen. AID 739, 2007. 98,000 tested, 0.9% active. post-Golgi transport phenotypic cell assay. inhibition, % at 10 µM;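 note: yeast cells grown in 1536-well plates; yeast grown about 18 h at 30C before absorbance read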
Cav3 T inh: Cav3.2 calcium influx blockers – cell-based, Fluo-4 calcium fluorescence, FDSS, MLSMR library, primary screen. Cav3.2-expressing cells; hits give low values. B-score at 10 µM. 100,000 tested, 4% active. AID 449739, 2010;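 active = single-dose well whose peak fluorescence ratio is a statistical outlier from its plate by either plate-standardised score or position-corrected B-score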
Smad3 inh: Smad3/FoxH1 peptide binding inhibitors, primary screen, biochemical, TR-FRET; inhibition, % at 25 µM; Mothers against decapentaplegic homolog 3 (Homo sapiens), P84022; 88,000 tested, 0.29% active; TR-FRET Smad3/Dy647-FoxH1 peptide binding, europium anti-His;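 active = compounds that reduce the energy-transfer binding signal between the protein and its labelled peptide by more than half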
DAT uptake mod: changed hDAT dopamine uptake under cocaine IC80, either direction, primary screen, cocaine antagonist project, cell-based, LLC-PK1 hDAT, [14C]-dopamine uptake, MLSMR | Sodium-dependent dopamine transporter (Homo sapiens), Q01959 | LLC-PK1 hDAT cells, [14C]-dopamine uptake with cocaine IC80; actives deviate in either direction | B-score at 10 µM | 110,000 tested, 1.3% active;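 active = Z score or B-score, a plate-position-corrected score, falls beyond the plate's 99.7% confidence bounds, in either direction; inactive = both scores lie inside the 99.7% bounds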
Target sequence (Q01959 whole entry, looked up): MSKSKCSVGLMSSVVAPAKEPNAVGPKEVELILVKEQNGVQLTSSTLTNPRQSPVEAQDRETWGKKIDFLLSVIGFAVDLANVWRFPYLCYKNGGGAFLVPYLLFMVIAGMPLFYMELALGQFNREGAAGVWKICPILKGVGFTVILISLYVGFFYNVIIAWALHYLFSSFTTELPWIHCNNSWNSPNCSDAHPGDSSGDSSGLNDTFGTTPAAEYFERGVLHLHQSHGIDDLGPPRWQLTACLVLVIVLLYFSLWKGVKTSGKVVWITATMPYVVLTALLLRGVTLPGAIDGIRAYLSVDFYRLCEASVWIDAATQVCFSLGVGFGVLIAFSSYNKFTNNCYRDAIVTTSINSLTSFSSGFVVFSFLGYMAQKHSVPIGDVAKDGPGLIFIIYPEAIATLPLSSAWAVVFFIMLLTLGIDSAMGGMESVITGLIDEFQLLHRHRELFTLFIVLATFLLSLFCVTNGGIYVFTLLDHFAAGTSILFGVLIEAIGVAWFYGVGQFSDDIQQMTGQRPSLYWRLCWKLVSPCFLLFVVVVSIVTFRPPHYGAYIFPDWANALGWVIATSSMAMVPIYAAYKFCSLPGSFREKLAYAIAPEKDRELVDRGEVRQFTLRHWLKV
Numbers stand for hits; – = inactive; · = no result given. Rows were chosen to be rich in hits. Some 8.7% of all compounds tested hit in one or more screens of this group. Cut-off read from the data, not from the text of the source, unless noted: active = inhibition above about 30%; inactive = the rest.

SMILES	TNAP act DEA	PostGolgi ctrl	PostGolgi yeast	Cav3 T inh	Smad3 inh	DAT uptake mod
CN1C[C@H](CNC(=O)OCc2ccccc2)C[C@@H]2c3cccc4c3c(cn4C)C[C@H]21	–	·	·	-4.4	–	–
CCOC(=O)C1=C(C)OC(N)=C(C(=O)OCC)C12C(=O)Nc1ccc(Br)cc12 (stereo not given)	–	–	–	-3.81	–	–
O=c1cccc2n1CC1CC2CN(S(=O)(=O)c2ccccc2)C1 (stereo not given)	·	–	43.1	–	–	–
CCCCn1c(O)c(C(CC)=NCc2ccc3c(c2)OCO3)c(=O)[nH]c1=O	–	54.6	–	-5.06	–	–
Cc1nc2ncnn2c(C)c1CCC(=O)N1CCC2(CC1)OCCO2	–	–	–	–	–	–
O=C(O)C1(c2ccc(Cl)cc2)CCC1	–	–	–	–	–	–
C[C@]12CC[C@H](O[C@@H]3O[C@H](CO)[C@@H](O)[C@H](O)[C@H]3O)C[C@@H]1CC[C@@H]1[C@@H]2CC[C@]2(C)[C@@H](C3=CCOC3=O)CC[C@@]12O	·	·	·	·	56.1	·
C[C@H]1CC[C@@H]2[C@@H](C)[C@H]3[C@H](C[C@H]4[C@@H]5CC=C6C[C@@H](O[C@@H]7O[C@H](CO)[C@H](O)[C@H](O[C@@H]8O[C@H](CO)[C@@H](O)[C@H](O)[C@H]8O)[C@H]7O[C@@H]7O[C@@H](C)[C@H](O)[C@@H](O)[C@H]7O)CC[C@]6(C)[C@H]5CC[C@]34C)N2C1	·	·	·	–	·	–
CCCCn1c(O)c(C(C)=NC(Cc2c[nH]c3ccccc23)C(=O)OC)c(=O)[nH]c1=O (stereo not given)	–	–	–	-4.34	–	2.69
CN(C)c1ccc2c(c1)N=C(c1ccco1)OP2(=S)N1CCOCC1 (stereo not given)	–	–	–	–	–	–
C=CCn1c(O)c(C(CC)=NCCC2=CCCCC2)c(=O)[nH]c1=O	·	38.2	–	–	–	–
O=C(COc1ccc(Cl)cc1Cl)N1CCN(C/C=C/c2ccccc2)CC1	·	66.0	104.0	–	–	–
O=C(c1cc(-c2ccc(Cl)cc2)n(-c2ccc(Cl)cc2Cl)n1)N1CCOCC1	·	33.4	–	–	·	–
Fc1ccc(C2=CCN(C(c3cccs3)c3nnnn3CCc3ccccc3)CC2)cc1 (stereo not given)	·	43.1	–	–	–	–
CCCCCCN=C(C)c1c(O)n(Cc2ccccc2)c(=O)[nH]c1=O	·	34.7	–	–	–	–
CN1/C(=C\C=C\C2=[N+](C)c3ccc4ccccc4c3C2(C)C)C(C)(C)c2ccccc21	·	99.9	101.3	-5.91	–	–
CCCCCCn1c(O)c(C(C)=NC)c(=O)[nH]c1=O	–	–	–	–	–	–
COC(=O)CC1(CC(=O)OC)C(=O)NC(=O)NC1=O	–	–	–	–	–	–
CCC1=C(C)C(N2CCOCC2)=NP(N2CCOCC2)(N2CCOCC2)=N1	–	–	–	–	–	–
CN1CCC(N2CC3CC(C2)c2cccc(=O)n2C3)CC1 (stereo not given)	–	·	·	–	–	–
CC(=NCCCO)c1c(O)n(Cc2ccccc2)c(=O)[nH]c1=O	–	·	·	–	–	–
O=c1[nH]c(=O)n(Cc2ccco2)c(O)c1C=NCCCn1ccnc1	–	–	–	·	–	·
CCCC1COC(Cn2cncn2)(c2ccc(Cl)cc2Cl)O1 (stereo not given)	·	95.8	85.1	–	–	–
CCCCn1c(O)c(C(C)=Nc2ccc(OCC)cc2)c(=O)[nH]c1=O	–	–	52.4	–	–	–
COc1ccccc1OCC(=O)Nc1ccc(Cl)cc1C(=O)c1ccccc1	·	40.3	–	–	·	–
SMILES	TNAP act DEA	PostGolgi ctrl	PostGolgi yeast	Cav3 T inh	Smad3 inh	DAT uptake mod
Oc1ccc2c3c1O[C@H]1c4[nH]c5ccccc5c4C[C@@]4(O)C(C2)N(CC2CC2)CC[C@]314	·	·	·	–	·	–
O=c1[nH]c2ccccc2n1C1CCN(CCCC(c2ccc(F)cc2)c2ccc(F)cc2)CC1	–	·	·	-4.76	–	–
C[N+]1(C)CCC(OC(=O)C(c2ccccc2)c2ccccc2)CC1	·	·	·	-4.37	·	–
CN1C(=O)C(Cc2ccc3c(c2)OCO3)C(=O)N(C)C1=O	–	–	–	–	–	–
CCOP(=S)(OCC)SCC(=O)NC(C(=O)O)C(C)C (stereo not given)	·	–	–	–	–	–
CCOC(=O)C1C(=O)N(C)C2(C)CC1c1ccccc1O2 (stereo not given)	–	–	–	–	–	–
CCOC(=O)C1(c2ccccc2)CCN(CCC(C#N)(c2ccccc2)c2ccccc2)CC1	·	·	·	-7.55	·	–
CN1CCN(c2ccc([N+](=O)[O-])c(N/N=C3\CN4CCC3CC4)c2)CC1	·	–	–	–	·	–
CCC(C)(C)n1nnnc1C(c1cccs1)N1CC=C(c2ccc(F)cc2)CC1 (stereo not given)	–	40.9	–	–	–	–
O=c1cccc2n1CC1CC2CN(C(c2cccc(F)c2)c2sc3ncnn3c2O)C1 (stereo not given)	–	–	–	–	–	–
Nc1c(C(=O)NC2CCCC2)c2nc3ccccc3nc2n1CC1CCCO1 (stereo not given)	–	62.2	–	-6.44	–	–
C[N+]1(C)[C@@H]2CC[C@H]1CC(OC(=O)[C@@H](CO)c1ccccc1)C2 (stereo not given in full)	·	·	·	·	–	·
O=C(c1cc2ccccn2n1)N1CCC2(CC1)OCCO2	–	–	–	–	–	–
O=c1c2ccccc2nc(-c2ccccc2)n1-c1ccncc1	·	–	–	–	·	–
CCN(CC)CCN=Cc1c(O)n(C2CCCCCC2)c(=O)[nH]c1=O	–	–	–	–	–	–
C=CCn1c(O)c(C(CC)=NCCCO)c(=O)[nH]c1=O	–	–	–	–	–	–
C=CCn1c(O)c(C(CC)=NCc2cc(OC)cc(OC)c2)c(=O)[nH]c1=O	–	34.2	–	–	·	–
O=c1[nH]c(=O)n(Cc2ccco2)c(O)c1C=NCc1cccs1	–	–	–	–	–	–
NC(=O)c1cn(C2OC(CO)C(O)C2O)c2ncnc(N)c12 (stereo not given)	·	·	·	-4.74	·	–
O=c1[nH]c(=S)n(Cc2ccco2)c(O)c1C=NCc1cccs1	·	35.8	–	–	–	–
Cc1ccc(C(=O)N[C@@H](C)CN2C3=NC[C@H](Cc4ccccc4)N3C[C@H]2Cc2ccc(O)cc2)cc1Br	·	·	·	–	·	–
CCCCN1C(=O)NC(=O)C2(Cc3c(nc4c(C)cccn4c3=O)N3CCc4ccccc4C32)C1=O (stereo not given)	–	39.4	–	·	–	·
